# Experimental data taken from paper PMC7862700, “An all-to-all approach to the identification of sequence-specific readers for epigenetic DNA modifications on cytosine”.
# Assays:
# Assay in all cases: DAPPL (digital affinity profiling via proximity ligation, sequencing); 10 mM Tris-HCl pH 7.5, 50 mM NaCl, 1 mM DTT, 4% glycerol, room temperature, 30 min; GST-TFs on glutathione beads, 16-mer random dsDNA library, 0.1% formaldehyde crosslink after washing; high values mean tight binding
# Conditions in all cases: protein: recombinant; tags: N-terminal GST; dsDNA, one strand shown
# ETV1 = ETV1 (Homo sapiens, UniProt P50549 1-477)
# How it was run: (§1)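 Pools were built from human transcription factors expressed in yeast as GST fusions, captured on glutathione beads and DNA-barcoded, along with a tag-only sample. Incubation with 200 nmole of a 16-mer random double-stranded DNA library lasted 30 min at room temperature in Tris/NaCl/DTT/glycerol buffer, and was followed by washing, 0.1% formaldehyde crosslinking, proximity ligation, PCR amplification and Illumina NextSeq500 sequencing. Binding signal is the quotient of each hexamer's read frequency for a factor and its frequency for the tag-only sample.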
# ERF = molecular target: T1, ERF (Homo sapiens, UniProt P50548 1-548)
# T1 sequence: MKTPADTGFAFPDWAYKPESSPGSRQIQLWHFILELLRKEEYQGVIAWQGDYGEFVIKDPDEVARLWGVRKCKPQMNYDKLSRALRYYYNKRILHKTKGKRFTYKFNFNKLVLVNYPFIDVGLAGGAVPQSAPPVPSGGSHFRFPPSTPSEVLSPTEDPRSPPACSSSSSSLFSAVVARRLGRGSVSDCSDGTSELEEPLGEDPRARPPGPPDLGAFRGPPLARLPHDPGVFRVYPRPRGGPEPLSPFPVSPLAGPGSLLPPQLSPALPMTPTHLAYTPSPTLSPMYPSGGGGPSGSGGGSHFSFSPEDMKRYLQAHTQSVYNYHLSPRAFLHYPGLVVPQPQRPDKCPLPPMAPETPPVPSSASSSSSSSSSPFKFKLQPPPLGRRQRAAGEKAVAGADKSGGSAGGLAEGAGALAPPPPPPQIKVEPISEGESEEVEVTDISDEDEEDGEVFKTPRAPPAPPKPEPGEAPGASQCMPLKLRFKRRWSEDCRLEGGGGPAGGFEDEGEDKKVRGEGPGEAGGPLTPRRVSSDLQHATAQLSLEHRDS
# How it was run: as §1
# ETV3L = molecular target: T2, ETV3L (Homo sapiens, UniProt Q6ZN32 1-361)
# T2 sequence: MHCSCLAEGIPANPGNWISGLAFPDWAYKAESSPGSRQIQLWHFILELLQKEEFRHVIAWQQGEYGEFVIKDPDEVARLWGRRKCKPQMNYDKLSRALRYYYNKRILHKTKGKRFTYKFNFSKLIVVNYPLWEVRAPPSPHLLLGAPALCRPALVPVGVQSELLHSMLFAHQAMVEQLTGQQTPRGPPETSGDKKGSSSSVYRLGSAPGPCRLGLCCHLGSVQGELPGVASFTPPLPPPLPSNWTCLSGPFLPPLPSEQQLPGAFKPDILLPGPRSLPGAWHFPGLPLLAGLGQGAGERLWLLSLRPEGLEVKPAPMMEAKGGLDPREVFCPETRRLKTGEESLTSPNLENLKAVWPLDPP
# How it was run: as §1
# ETS2 = molecular target: T3, ETS2 (Homo sapiens, UniProt P15036 1-469)
# T3 sequence: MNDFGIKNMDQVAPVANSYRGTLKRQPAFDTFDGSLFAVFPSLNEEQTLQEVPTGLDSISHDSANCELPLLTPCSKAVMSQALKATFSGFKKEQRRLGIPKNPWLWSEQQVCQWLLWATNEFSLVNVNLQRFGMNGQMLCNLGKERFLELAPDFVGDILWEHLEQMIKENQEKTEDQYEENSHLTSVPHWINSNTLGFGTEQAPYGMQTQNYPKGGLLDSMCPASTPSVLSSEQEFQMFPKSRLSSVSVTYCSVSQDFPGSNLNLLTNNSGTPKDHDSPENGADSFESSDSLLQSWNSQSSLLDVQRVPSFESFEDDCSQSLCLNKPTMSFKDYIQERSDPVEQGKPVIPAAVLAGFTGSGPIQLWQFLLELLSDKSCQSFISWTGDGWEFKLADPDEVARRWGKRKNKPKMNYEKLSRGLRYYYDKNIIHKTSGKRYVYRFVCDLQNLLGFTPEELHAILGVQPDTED
# How it was run: as §1
# SPDEF = molecular target: T4, SPDEF (Homo sapiens, UniProt O95238 1-335)
# T4 sequence: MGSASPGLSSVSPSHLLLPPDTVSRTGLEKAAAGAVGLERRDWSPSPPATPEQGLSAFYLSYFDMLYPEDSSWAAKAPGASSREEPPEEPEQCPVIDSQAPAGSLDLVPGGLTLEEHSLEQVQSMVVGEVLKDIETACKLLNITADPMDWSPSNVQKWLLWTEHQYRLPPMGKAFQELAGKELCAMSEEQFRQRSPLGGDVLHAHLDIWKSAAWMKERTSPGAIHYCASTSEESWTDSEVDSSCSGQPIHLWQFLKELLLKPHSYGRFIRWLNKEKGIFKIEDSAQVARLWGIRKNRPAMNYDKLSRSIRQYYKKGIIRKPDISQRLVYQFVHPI
# How it was run: as §1
# ETV7 = molecular target: T5, ETV7 (Homo sapiens, UniProt Q9Y603 1-341)
# T5 sequence: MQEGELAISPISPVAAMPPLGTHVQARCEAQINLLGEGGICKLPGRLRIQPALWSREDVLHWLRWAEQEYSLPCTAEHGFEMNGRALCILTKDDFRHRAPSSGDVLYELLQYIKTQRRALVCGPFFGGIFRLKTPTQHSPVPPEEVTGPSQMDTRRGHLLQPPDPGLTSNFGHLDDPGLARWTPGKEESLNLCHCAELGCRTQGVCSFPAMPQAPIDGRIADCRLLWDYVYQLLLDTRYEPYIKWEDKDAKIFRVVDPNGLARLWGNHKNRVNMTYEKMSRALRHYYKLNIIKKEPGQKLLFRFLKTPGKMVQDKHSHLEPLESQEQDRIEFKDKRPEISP
# How it was run: as §1
# ELF5 = molecular target: T6, ELF5 (Homo sapiens, UniProt Q9UKW6-2 1-255)
# T6 sequence: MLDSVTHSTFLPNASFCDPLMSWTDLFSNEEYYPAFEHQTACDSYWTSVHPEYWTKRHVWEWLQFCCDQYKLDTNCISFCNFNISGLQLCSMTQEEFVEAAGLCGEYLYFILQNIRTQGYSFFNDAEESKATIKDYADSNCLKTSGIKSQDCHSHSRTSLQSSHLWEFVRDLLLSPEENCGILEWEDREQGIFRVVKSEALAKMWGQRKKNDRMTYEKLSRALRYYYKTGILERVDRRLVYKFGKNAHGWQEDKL
# How it was run: as §1
# ETV3 = molecular target: T7, ETV3 (Homo sapiens, UniProt P41162-2 1-143)
# T7 sequence: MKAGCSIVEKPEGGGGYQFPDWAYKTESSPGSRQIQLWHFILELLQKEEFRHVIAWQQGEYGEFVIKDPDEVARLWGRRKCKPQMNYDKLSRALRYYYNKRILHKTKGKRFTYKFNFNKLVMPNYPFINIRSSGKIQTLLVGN
# How it was run: as §1
# ETV6 = ETV6 (Homo sapiens, UniProt P41212 1-452)
# How it was run: as §1
# Chain of ETV6 (P41212 whole entry): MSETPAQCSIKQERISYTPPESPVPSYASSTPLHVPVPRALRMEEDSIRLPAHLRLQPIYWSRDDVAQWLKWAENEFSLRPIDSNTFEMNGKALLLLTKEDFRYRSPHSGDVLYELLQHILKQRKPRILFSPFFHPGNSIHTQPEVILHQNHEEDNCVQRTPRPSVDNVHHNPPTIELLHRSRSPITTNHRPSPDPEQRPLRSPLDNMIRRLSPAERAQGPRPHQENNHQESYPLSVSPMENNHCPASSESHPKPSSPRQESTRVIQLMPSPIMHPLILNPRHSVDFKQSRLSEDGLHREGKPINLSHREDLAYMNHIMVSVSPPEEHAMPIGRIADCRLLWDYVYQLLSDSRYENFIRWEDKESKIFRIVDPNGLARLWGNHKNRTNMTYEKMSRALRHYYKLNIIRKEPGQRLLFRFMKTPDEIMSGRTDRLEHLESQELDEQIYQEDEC
# Chain of ETV1 (P50549 whole entry, the tested form may be a part): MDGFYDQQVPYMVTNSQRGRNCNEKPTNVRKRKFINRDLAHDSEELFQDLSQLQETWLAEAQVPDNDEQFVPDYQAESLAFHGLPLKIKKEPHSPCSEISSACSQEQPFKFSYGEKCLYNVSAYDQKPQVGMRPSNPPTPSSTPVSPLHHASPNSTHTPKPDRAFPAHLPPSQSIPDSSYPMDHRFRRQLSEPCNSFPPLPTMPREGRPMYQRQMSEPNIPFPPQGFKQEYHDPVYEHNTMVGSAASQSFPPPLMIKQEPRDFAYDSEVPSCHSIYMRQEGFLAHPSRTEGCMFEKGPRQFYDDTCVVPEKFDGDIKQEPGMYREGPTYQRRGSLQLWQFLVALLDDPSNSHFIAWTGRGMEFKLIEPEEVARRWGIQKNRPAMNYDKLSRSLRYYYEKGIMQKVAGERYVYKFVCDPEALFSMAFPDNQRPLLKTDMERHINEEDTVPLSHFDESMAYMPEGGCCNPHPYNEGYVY
sequence,measurement,setting,value
AAAATA,binding signal,ETV1,"1.1 fold enrichment (6-mer frequency, TF over GST control)"
same,binding signal,ERF,"1.27 fold enrichment (6-mer frequency, TF over GST control)"
same,binding signal,ETV3L,"1.14 fold enrichment (6-mer frequency, TF over GST control)"
same,binding signal,ETS2,"1.24 fold enrichment (6-mer frequency, TF over GST control)"
same,binding signal,SPDEF,"1.06 fold enrichment (6-mer frequency, TF over GST control)"
same,binding signal,ETV7,"1.22 fold enrichment (6-mer frequency, TF over GST control)"
same,binding signal,ELF5,"1.2 fold enrichment (6-mer frequency, TF over GST control)"
same,binding signal,ETV3,"1.13 fold enrichment (6-mer frequency, TF over GST control)"
same,binding signal,ETV6,"1.25 fold enrichment (6-mer frequency, TF over GST control)"
